Screening data (PubChem BioAssay)
An excerpt weighted towards active compounds, which were near 3.4% of everything screened.
MITF primary: human MITF inhibition, primary screen; O75030; AlphaScreen MITF homodimerization, bead proximity signal; inhibition, % at 2.6 µM; hit rate 0.91% among 650,000; AID 1259374; in the data active = inhibition above about 50%;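 note: 0% = vehicle wells with protein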
TEAD-YAP block: TEAD-YAP interaction inhibition. HEK-TIYL cells, TEAD-Gal4/YAP UAS-luciferase luminescence. inhibition, % at 9.12 µM. hit rate 1.4% among 640,000. AID 1259422; in the data active = inhibition above about 32%;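 note: 0% = median of test compound wells and 100% = reference inhibitor wells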
GPR151 activ: activators of human GPR151; hit rate 1% among 650,000; PathHunter beta-arrestin GPR151 cells, luminescence; activation, % at 11.2 µM; Q8TDV0; in the data active = activation above about 4.9%;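 note: 0% = median of compound wells and 100% = cells with positive control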
Target sequence (Q8TDV0 whole entry, looked up): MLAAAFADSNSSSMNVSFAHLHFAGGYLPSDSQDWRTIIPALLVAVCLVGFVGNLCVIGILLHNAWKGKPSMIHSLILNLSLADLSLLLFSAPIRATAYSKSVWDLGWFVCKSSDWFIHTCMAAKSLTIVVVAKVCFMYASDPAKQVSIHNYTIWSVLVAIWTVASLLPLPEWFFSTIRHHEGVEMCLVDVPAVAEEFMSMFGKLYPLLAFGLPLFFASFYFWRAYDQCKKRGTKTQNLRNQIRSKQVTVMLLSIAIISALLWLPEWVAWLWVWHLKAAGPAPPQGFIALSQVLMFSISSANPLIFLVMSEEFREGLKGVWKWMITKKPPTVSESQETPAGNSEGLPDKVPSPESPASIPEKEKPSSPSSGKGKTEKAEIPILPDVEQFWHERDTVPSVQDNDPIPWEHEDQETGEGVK
FBW7 act: activators of human E3 ligase FBW7; hit rate 0.13% among 650,000; normalized activity (activation), % at 26.1 µM; AlphaScreen FBW7–phospho-cyclin E peptide binding, activator screen; in the data active = normalized activity above about 1.9%;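 note: purified mutant Fbw7 with reduced substrate affinity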
MITF inh conf: human MITF inhibition, confirmation | shares compounds with MITF primary | AlphaScreen MITF homodimerization, biotin/His-MITF beads | inhibition, % at 2.6 µM | hit rate 16% among 4,700;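 active = inhibition above a cutoff derived from the DMSO control wells, cut at about 28% in these data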;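 note: 0% = MITF dimer wells with DMSO only; inhibitors lower the bead chemiluminescence by keeping MITF from dimerizing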
AS interf DR: optically interferes with AlphaScreen signal in dose response. AID 1259373. IC50, µM. hit rate 6% among 480. shares compounds with MITF primary. AlphaScreen optical interference counterscreen, cell-free; call rule not given here
AlphaScreen intf2: AlphaScreen optical interference, counter-screen; LysRS AlphaScreen counterscreen, signal interference, triplicate; inhibition, % at 2.6 µM; AID 1259376; shares compounds with MITF primary; hit rate 7.6% among 4,700;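 active = inhibition above a cutoff derived from the DMSO control wells, cut at about 30% in these data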
* marks the source's active call; other numbers are inactive results; . = no result shown.

SMILES | MITF primary | TEAD-YAP block | GPR151 activ | FBW7 act | MITF inh conf | AlphaScreen intf2 | others
CC1CN(C2CCN(S(=O)(=O)c3ccc4ccccc4c3)CC2)CC(C)O1 (stereo not drawn) | 52* | 0 | 0 | 0 | 3 | 7
Cc1ccc(-c2ccccc2)n1-c1ccc(C(=O)O)cc1 | 0 | -9 | -2 | 0 | . | .
CCOc1ccc(S(=O)(=O)NC2CC2)cc1 | 7 | 5 | 3 | 0 | . | .
CC1CN(Cc2ccc(C(F)(F)F)cc2)CC(C)O1 (stereo not drawn) | 55* | 8 | -1 | 0 | 1 | 4
COc1cccc(CN2CCN(Cc3cccc4ccccc34)CC2)c1 | 77* | 2 | 2 | 0 | -15 | 0
COc1ccc2oc(-c3ccc(NC(=O)c4ccco4)cc3)nc2c1 | 8 | -47 | -1 | 0 | . | .
COc1ccc(-c2nc(NCc3cccnc3)c3ncn(C(C)C)c3n2)cc1 | 11 | 4 | 4 | 1 | . | .
CC(=O)Nc1ccc(NC(=O)Cc2ccc(Br)cc2)cc1 | 58* | -7 | -1 | 0 | 19 | 8
CCn1c(=NC(=O)C2CC2)sc2cc(F)cc(F)c21 | 7 | 16 | -2 | 0 | . | .
Cc1ccc(Cn2ccn(-c3cccc(Cl)c3)c(=O)c2=O)cc1 | 12 | 6 | -2 | 1 | . | .
NC(=O)c1cccc(-c2ccnc(Nc3ccc(N4CCOCC4)cc3)n2)c1 | 2 | -1 | 2 | 0 | . | .
O=C(C1CCCN(Cc2ccc(Cl)cc2)C1)N1CCCCCC1 (stereo not drawn) | 88* | 14 | 0 | 0 | -10 | -3
CC(C)NC(=O)C1CCN(Cc2cccc(Cl)c2Cl)CC1 | 54* | 7 | 1 | 0 | -21 | -1
CCCS(=O)(=O)N1CC(=O)N(c2ccc(F)cc2)C(C)(C(=O)NC2CCCC2)C1 (stereo not drawn) | 12 | -4 | 0 | 1 | . | .
CNS(=O)(=O)c1cccc(C(=O)OCC(=O)c2cc3ccccc3o2)c1 | -9 | -5 | 1 | 0 | . | .
C=CCc1cccc(Cl)c1OCCCN1CCNCC1 | 53* | -5 | 0 | 0 | 6 | 7
CC(=O)c1ccc(C(=O)Nc2nccs2)cc1 | 23 | 19 | -2 | 0 | . | .
Cc1cc(O)ccc1N1C(=O)c2cccc3cccc(c23)C1=O | 11 | 3 | 0 | 0 | . | .
Oc1ccc(CNc2ccc(Cl)cc2)c2cccnc12 | 49 | 26 | -2 | -1 | . | .
C#Cc1cccc(NC(=O)c2cc(NC(=O)C(C)(C)C)cc(NC(=O)C(C)(C)C)c2)c1 | 13 | 10 | 0 | 0 | . | .
O=C(c1ccc(-c2ccccc2)cc1)N1CCN(Cc2ccccc2C(F)(F)F)CC1 | 65* | -11 | 1 | 0 | 2 | 4
Oc1ccc(CCNc2nc(NCc3cccnc3)nc3c2ncn3-c2ccsc2)cc1 | -252 | 1 | 0 | 0 | . | .
COc1ccc2c(c1)CC(C(=O)Nc1ccc(-c3cn[nH]c3)cc1C(=O)N(C)OC)CO2 (stereo not drawn) | 51* | -8 | -3 | 0 | 51* | 13 | AS interf DR=>6.5
O=C(c1ccc([N+](=O)[O-])cc1)N1CCN(Cc2ccccc2Br)CC1 | 58* | 1 | 0 | 0 | -12 | -3
N/C(=N\NC(=O)c1ccc(Cl)cc1)c1cc2ccccc2oc1=O | 2 | -2 | -1 | 0 | . | .
SMILES | MITF primary | TEAD-YAP block | GPR151 activ | FBW7 act | MITF inh conf | AlphaScreen intf2 | others
NC(=O)Cn1cnc2sc3c(c2c1=O)CCC3 | 66* | -6 | 0 | 0 | 60* | 3 | AS interf DR=>6.5
CC1CN(c2ccc([N+](=O)[O-])c(NCCOc3ccc(Cl)cc3)c2)CCN1 (stereo not drawn) | 9 | -17 | 1 | 0 | . | .
CN1C(=O)[C@H]2CN(C(=O)NCc3ccccc3)CCN2C(=O)[C@@H]1Cc1ccccc1 | 80* | 3 | 0 | 1 | 68* | -3 | AS interf DR=>6.5
COc1cc(CN2CCN(Cc3ccncc3)CC2)cc(OC)c1OC | 70* | 14 | 0 | 0 | 14 | 16
C=CCOc1ccc(/C(O)=C2/C(=O)C(=O)N(CCCN(C)C)C2c2ccc(OC)c(OC)c2)cc1C (stereo not drawn) | -3 | 2 | 2 | 0 | . | .
COc1ccc(/C(N)=N/OC(=O)COc2ccc(Br)cc2)cc1OC | -5 | -4 | 1 | 0 | . | .
CC(C)N(C(=O)CNCCN1CCOCC1)c1ccccc1 | 72* | 1 | 0 | 0 | -5 | 1
CCOC(=O)c1nnn(-c2nonc2N)c1CSc1nc2ccc(OC)cc2[nH]1 | 7 | -2 | 0 | 1 | . | .
CS(=O)(=O)N(CC(=O)Nc1cccc(Cl)c1)c1ccccc1 | 2 | 4 | 1 | 0 | . | .
C/C(CC12CC3CC(CC(C3)C1)C2)=N\NC(N)=O | 53* | -7 | 2 | 0 | 1 | -2
CN1CCN(CCOc2ccccc2-c2ccccc2)CC1 | 55* | -1 | -1 | 0 | 4 | 5
COc1cccc(-c2cc(C(=O)N3CCOCC3)c3ccccc3n2)c1 | -2 | 11 | 0 | 0 | . | .
O=C(O)c1cccc(NS(=O)(=O)/C=C/c2ccccc2)c1 | 11 | 10 | -1 | 0 | . | .
O=C(Nc1ccccc1C(F)(F)F)c1ccc(NC(=O)c2ccccc2C(=O)O)cc1 | 56* | -34 | 1 | 0 | -3 | 0
Cc1ccc(S(=O)(=O)N2CCN(CC3CC4C=CC3C4)CC2)cc1 (stereo not drawn) | 68* | -52 | 2 | 0 | -3 | -2
COC(=O)c1ccccc1NS(=O)(=O)c1ccc2[nH]c(=O)c(=O)[nH]c2c1 | 68* | -3 | 0 | 0 | -1 | 1
CCS(=O)(=O)NCC(c1cccs1)S(=O)(=O)c1ccc(C)cc1 (stereo not drawn) | 85* | -2 | 3 | 3.2* | 82* | 4 | AS interf DR=>6.6
O=C(NCCCO)/C(=C\c1ccc(Br)cc1)NC(=O)c1ccccc1 | -3 | -4 | 0 | 0 | . | .
S=C(NCc1ccco1)N1CCN(Cc2ccc3c(c2)OCO3)CC1 | 80* | 0 | 0 | 0 | 11 | 22
O=C(CN1CCOCC1)Nc1ccccc1N1CCCCCC1 | 69* | -2 | 0 | 0 | 15 | 11
O=C(Nc1nc(-c2ccccc2)cs1)c1ncn[nH]1 | 47 | -19 | 0 | -1 | . | .
Cc1ccc(Cl)cc1N1CCN(C(=O)Nc2ccccc2)CC1 | -10 | -11 | 1 | 0 | . | .
COc1cccc(CC2(CO)CCN(C(=O)[C@@H]3C[C@@H]4C=C[C@H]3C4)CC2)c1 | -2 | -18 | 0 | 0 | . | .
CSc1ccc(CN2CCN(C(=O)c3ccc(F)cc3)CC2)cc1 | 55* | 44* | -1 | 1 | 7 | 12
O=S(=O)(NCc1ccccn1)c1cccc(S(=O)(=O)c2cccc(S(=O)(=O)NCc3ccccn3)c2)c1 | 1 | -7 | 2 | 0 | . | .
